Source: article PMC5540273 (PLoS ONE, 2017)
Where “and” joins values, the source holds several entries; their conditions need not be identical. Identical values can stand only once. Like-named read-outs stand apart in the source and are kept apart here.

Key:
Details in all cases: concentration: 1 μM, replicates: in singlicate, n = 1
MKK7 = tested on: MKK7
MKNK1 = tested on: MKNK1
MKNK2 = tested on: MKNK2
MLCK = tested on: T1, MLCK
T1 construct: gene MYLK3

MLK1 = tested on: T2, MLK1
T2 construct: gene MAP3K9

MLK2 = tested on: MLK2
MLK3 = tested on: MLK3
MRCKA = tested on: MRCKA
MRCKB = tested on: T3, MRCKB
T3 construct: gene CDC42BPB

MST1R = tested on: MST1R
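Further: KINOMEscan kinase panel screen.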

Structure (SMILES)	%Inh (MKK7) [%]	%Inh (MKNK1) [%]	%Inh (MKNK2) [%]	%Inh (MLCK) [%]	%Inh (MLK1) [%]	%Inh (MLK2) [%]	%Inh (MLK3) [%]	%Inh (MRCKA) [%]	%Inh (MRCKB) [%]	%Inh (MST1R) [%]	%Inh (MKK7; 1 µM)	%Inh (MKNK1; 1 µM)	%Inh (MKNK2; 1 µM)	%Inh (MLCK; 1 µM)	%Inh (MLK1; 1 µM)	%Inh (MLK2; 1 µM)	%Inh (MLK3; 1 µM)	%Inh (MRCKA; 1 µM)	%Inh (MRCKB; 1 µM)	%Inh (MST1R; 1 µM)
Cc1cn2c(=O)cc(N3CCOCC3)nc2n1Cc1cccc(Cl)c1Cl [GSK2334006]	29	2	10	0	0	2	38	6	8	28	–	–	–	–	–	–	–	–	–	–
CN1c2ccc(CNc3ccc(F)cc3)cc2-c2c(cnn2C)S1(=O)=O	0	15	0	3	0	24	0	0	0	0	–	–	–	–	–	–	–	–	–	–
Cc1c2ccc(N(C)c3ccnc(Nc4cccc(S(N)(=O)=O)c4)n3)cc2nn1Cc1ccccc1.Cl.Cl [GW787226]	15	0	0	0	0	50	26	0	0	0	–	–	–	–	–	–	–	–	–	–
CN(C(=O)c1ccc(-c2cc(-c3c[nH]nc3-c3ccccn3)ccn2)cc1)C1CCOCC1 [GW810083]	0	0	37	0	0	0	0	4	10	0	–	–	–	–	–	–	–	–	–	–
Cn1ccc2ncnc(Oc3ccc(NC(=O)Nc4ccncc4)c(Cl)c3)c21	0	0	0	0	0	5	0	0	0	17	–	–	–	–	–	–	–	–	–	–
CC(C)(CN)c1nc(-c2ccc(Cl)c(O)c2)c(-c2ccncc2)[nH]1.O=C(O)C(F)(F)F [SB-477794]	–	–	–	–	–	–	–	–	–	–	26% and 0%	9% and 0%	9% and 0%	0% and 14%	0% and 7%	0% and 10%	0% and 32%	46% and 35%	76% and 72%	39% and 0%
N#Cc1c(N2CCOCC2)sc(-c2ccn[nH]2)c1-c1ccc(Cl)cc1	20	26	0	0	0	5	22	0	0	1	–	–	–	–	–	–	–	–	–	–
Cc1cccc(-c2nc(-c3ccc(S(C)(=O)=O)cc3)sc2-c2ccncc2)c1	20	0	13	0	0	33	27	0	0	23	–	–	–	–	–	–	–	–	–	–
Cc1cccc(Cn2ccn3c(=O)cc(N4CCOCC4)nc23)c1 [GSK2297542]	0	0	3	0	18	0	18	0	6	39	–	–	–	–	–	–	–	–	–	–
CC(=O)Nc1ccc(COc2ccc(Nc3ccnc4cc(-c5ccccn5)ccc34)cc2)cc1.Cl [GW440148]	0	0	6	5	0	0	0	13	0	56	–	–	–	–	–	–	–	–	–	–
Nc1nc(-c2ccc3c(N)n[nH]c3c2)cc(N2CCCC2)n1 [GSK2227430]	0	4	12	0	0	6	0	6	0	1	–	–	–	–	–	–	–	–	–	–
CNc1ncnc2[nH]ncc12 [SKF-18355]	0	0	0	1	1	0	2	0	0	0	–	–	–	–	–	–	–	–	–	–
Cl.Nc1ncnc2occ(-c3ccc(NC(=O)Nc4cc(C(F)(F)F)ccc4F)cc3)c12 [SB-707548]	22	56	98	44	40	65	65	11	0	28	–	–	–	–	–	–	–	–	–	–
COC(=O)Nc1nc2cc(Oc3ccc(NC(=O)Nc4cc(F)ccc4F)cc3)ccc2[nH]1.Cl [GW701424]	0	23	12	0	0	0	0	16	0	29	–	–	–	–	–	–	–	–	–	–
CC(C)Oc1ccc2c(-c3ccnc(Nc4ccc(N5CCN(C)CC5)cc4)n3)cnn2n1 [GW696155]	0	37	84	42	0	0	0	35	0	0	–	–	–	–	–	–	–	–	–	–
